Abeta rescue: qHTS for compounds that reverse cellular toxicity of Amyloid beta (A-beta) peptide in yeast: Primary Screen | yeast expressing A-beta42, growth rescue, OD600, 48 h; response scale: 0% DMSO, 100% iron-clioquinol control | Potency, µM (doses to about 46.1 µM), usual class: activators | hit rate 0.063% among 410,000 | AID 1347071, 2019; also: nearly all actives have a fitted effect of over 55% in size
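Yeast growth medium received pinned compounds, then yeast cells expressing toxic A-beta were added; plates incubated at 30 C for 48 hr. Growth read as absorbance at 600 nm, normalized to DMSO and equimolar FeCl3 plus clioquinol controls.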
MmCpn inh: Inhibitors of TCP-1 ring complex (TRiC) of Methanococcus maripaludis (MmCpn): qHTS; Potency, µM (doses to about 76.9 µM), without a hit: at the highest dose activity, negative = inhibition, most hits filed as inhibitors; AID 504842, 2011; hit rate 0.031% among 330,000; purified Mm-Cpn ATPase, ADP Transcreener TR-FRET; also: % is scaled to controls: 0 for no effect and ±100 for the full control effect; nearly all actives have a fitted effect of over 80% in size
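ATPase turnover read by TR-FRET ADP competition (Eu cryptate antibody/ADP-d2, 665/590 nm): 10uM ATP final, 25nM Mm-CPN final, 30 min 37degC after 10-min compound preincubation, pH 7.4 Tris/KCl/MgCl2/DTT buffer.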
TDP43 rescue: qHTS of TDP-43 Inhibitors; TDP-43 expressing yeast growth rescue, BacTiter-Glo, 24 h; Potency, µM (titrated, usually from 46.1 µM), without a hit: top-dose growth rescue (activation), usual class: activators; hit rate 1.8% among 410,000; AID 652104, 2013; also: % of control where 0% means no effect; nearly all actives have a fitted effect of over 50% in size
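Readout is BacTiter-Glo luminescence of cell growth, so inhibitors register as activators. TDP-43-expressing yeast at OD600=0.02 in galactose medium, after raffinose pregrowth to mid-log, were incubated with compound for 24 hr at 30 deg C.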
aSyn yeast inh: qHTS of alpha-syn Inhibitors; Yeast expressing alpha-synuclein, growth rescue, BacTiter-Glo, 24 h; hit rate 0.14% among 370,000; Potency, µM (doses to about 46.1 µM), for inactives: at the highest dose growth rescue (activation), actives largely listed as activators; also: % of control where 0% means no effect; nearly all actives have a fitted effect of over 65% in size
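Screening used galactose-induced yeast with toxic alpha-synuclein levels, exposed to compound for 24 hr at 30 deg C. Cell growth, read with BacTiter-Glo luminescence, gave the measured signal.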
ClpP mod: qHTS Assay for Activators of ClpP; purified B. subtilis ClpP, FRET peptide cleavage, 20 min; ATP-dependent Clp protease proteolytic subunit (Bacillus subtilis (strain 168)), P80244; hit rate 1.9% among 340,000; AID 651965, 2013; Potency, µM (doses to about 57.5 µM), without a hit: top-dose activity change, negative = active; active = well fitted falling curve with a large enough effect; inconclusive = small, poorly fitted or top-dose-only effect; inactive = no such curve, though single readings can be large or run the other way; also: the source files actives as falling curves though it sought activators and does not explain the sign; nearly all actives have a fitted effect of over 65% in size
Target sequence (P80244 whole entry, looked up): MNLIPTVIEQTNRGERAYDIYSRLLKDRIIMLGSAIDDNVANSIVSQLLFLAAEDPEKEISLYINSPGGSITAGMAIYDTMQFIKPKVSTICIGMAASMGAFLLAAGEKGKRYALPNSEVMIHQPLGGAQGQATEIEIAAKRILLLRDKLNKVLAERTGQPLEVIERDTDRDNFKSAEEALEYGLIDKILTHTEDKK
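Purified B. subtilis ClpP, 10 microg/mL final in Tris/HCl pH8 with KCl, BSA, glycerol and Tween-20, cleaved an Abz/nitrotyrosine-quenched decapeptide. Fluorescence (ex 320, em 430) was read at 0 and 20 min at room temperature. Delta was normalized to 5.8 microM ADEP and DMSO/no-enzyme controls.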
FUS yeast rescue: qHTS for Suppressors of FUS Proteinopathy: Primary screen using FUS-linked yeast assay; S. cerevisiae FUS-expressing, growth rescue, OD600, 24 h; Potency, µM (series often up to 76.6 µM), usual class: activators; hit rate 0.24% among 390,000; AID 1347120, 2019;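 also: plate controls were DMSO vehicle for no effect and reference control for full effect; nearly all actives have a fitted effect of over 55% in size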
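S. cerevisiae expressing FUS from galactose induction served as the toxicity model. Growth after 24hr at 30C, read as absorbance at 600 nm, indicates suppression of toxicity; compounds dosed at several concentrations.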
* marks the source's active call; other numbers are inactive results; i = inactive; ? = inconclusive; nt = not tested or not shown; ! = not confirmed by another sample. The list is not random: actives were taken first. Their share in the collection is about 3.6%. Unless noted, calls follow the shape of the dose curve; as a rule, active = well fitted curve in the direction sought with a large enough effect; inconclusive = small, poorly fitted or top-dose-only effect, or another doubt; inactive = no such curve, though single readings can be large; an effect the other way counts as inactive or inconclusive. Potency is read from the fitted curve at half-maximal effect.

SMILES | Abeta rescue | MmCpn inh | TDP43 rescue | aSyn yeast inh | ClpP mod | FUS yeast rescue
Cc1cccc(N2CCN(C(=O)C(C)n3nc(C)n4c(cc5occc54)c3=O)CC2)c1C (stereo not drawn) | i | -5% | 22µM*! | 6% | -1% | i
COc1cc(-c2ccno2)ccc1S(=O)(=O)N1CCN(c2cccc(Cl)c2)CC1 | i | nt | ? | nt | -8% | i
CCCN1CNc2c(c(=O)[nH]c(=S)n2CCc2ccsc2)C1 | nt | nt | nt | -1% | -2% | nt
Cc1ccc(C2NC(=O)c3c(sc4c3CCN(C)C4)N2)s1 (stereo not drawn) | i | -4% | -10% | 0% | 25µM* | i
COc1cccc(CNC(=O)c2nn(C)c3c2CSc2ccccc2-3)c1 | i | nt | 18µM* | nt | -3% | ?
[O-][N+]12CCCc3cccc(c31)CCC2 | nt | nt | nt | nt | -10% | nt
CC(=O)N(c1ccc(Cl)cc1)c1cn(C(C)=O)c2ccccc12 | i | 2% | 20µM* | 12% | nt | i
CC1=C(C(=O)Nc2cccnc2)C(c2cccc(F)c2)n2nc(SCc3ccccc3F)nc2N1 (stereo not drawn) | i | nt | 8% | nt | -13% | i
CC[N+](CC)(CC)CCOc1cccc(OCC[N+](CC)(CC)CC)c1OCC[N+](CC)(CC)CC | i | -1% | 0% | 9% | 1% | i
CCn1c(=S)[nH]c2cc(Cl)ccc21 | 13µM* | -2% | -10% | 5% | 0% | i
COc1ccc(N(C)C(=O)c2cc(S(=O)(=O)N3CCc4ccccc43)cn2C)c(OC)c1 | i | nt | 13% | nt | 0% | i
CCCCCCCNC(=O)C1(CC2CC(c3cccc(Br)c3)=NO2)CCN(C(=O)CCCCCBr)CC1 (stereo not drawn) | i | 1% | ? | 15% | -3% | 28µM*
COCCNC(=O)CCN1C(=O)c2cccnc2Oc2ccc(C)cc21 | i | nt | 2% | nt | 2% | i
CCC(C)Nc1c2c(nc3c(-c4ccccc4)c(C)nn13)CCC2 (stereo not drawn) | i | -1% | -6% | -1% | 28µM* | i
CCOC(=O)N1CCN(C(=O)Nc2ccc3nccnc3c2)CC1 | i | 1% | 3% | 8% | -11% | i
Cc1ccccc1S(=O)(=O)Nc1nc2ccccc2nc1N1CCOCC1 | i | ? | 18µM* | 4% | -8% | i
O=C(Cc1ccccc1)Nc1ccccc1Sc1ccccc1 | i | 1% | 24% | -1% | 2% | nt
O=C1/C(=C/c2ccsc2)CC/C1=C\c1cccs1 | nt | nt | nt | -13% | nt | nt
CCS(=O)(=O)c1nc2ccccc2n1Cc1ccccc1Cl | i | 0% | 16µM* | -4% | 1% | i
CCCCNS(=O)(=O)/C=C/c1cc2c(cc1CNC(=O)OC(C)(C)C)OCO2 | nt | nt | nt | nt | nt | i
O=C(COc1ccccc1)Nc1ccccc1C(=O)NCc1ccco1 | i | -1% | 20µM* | 1% | -19% | i
S=C1SCCCN1Cc1ccc(Cl)cc1 | i | nt | 11µM* | 2% | -1% | i
COC(=O)/C=C1\OC(c2ccccc2)c2ccccc21 (stereo not drawn) | i | nt | 29% | -1% | 1% | i
Cc1cn2c(=O)cc(COC(=O)c3ccc(NC(=O)C(C)Oc4ccccc4)cc3)nc2s1 (stereo not drawn) | i | nt | 7% | nt | -14% | i
CC(Sc1nnc(NC2CC2)s1)C(=O)Nc1ccc(N2CCOCC2)cc1 (stereo not drawn) | i | 1% | ? | 5% | 1% | i
NCCc1nnc(SCc2ccc(Cl)cc2)o1 | i | nt | 28% | nt | 0% | i
O=[N+]([O-])c1cccc(-c2ccc(SCc3cccnc3)nn2)c1 | i | -1% | 16µM* | 8% | -9% | i
N=c1c(C(=O)NC2CCCCC2)cc2c(=O)n3ccccc3nc2n1Cc1cccnc1 | i | 1% | 6% | 1% | nt | i

High-throughput results: PubChem BioAssay, National Center for Advancing Translational Sciences (NCATS)
